How the values were obtained:
Assay in all cases: DAPPL (digital affinity profiling via proximity ligation, sequencing); 10 mM Tris-HCl pH 7.5, 50 mM NaCl, 1 mM DTT, 4% glycerol, room temperature, 30 min; GST-TFs on glutathione beads, 16-mer random dsDNA library, 0.1% formaldehyde crosslink after washing; high values mean tight binding
FLI1 = biological target: T1, FLI1 (Homo sapiens, UniProt Q01543 1-452); conditions: protein: recombinant; tags: N-terminal GST; dsDNA, one strand shown
T1 sequence: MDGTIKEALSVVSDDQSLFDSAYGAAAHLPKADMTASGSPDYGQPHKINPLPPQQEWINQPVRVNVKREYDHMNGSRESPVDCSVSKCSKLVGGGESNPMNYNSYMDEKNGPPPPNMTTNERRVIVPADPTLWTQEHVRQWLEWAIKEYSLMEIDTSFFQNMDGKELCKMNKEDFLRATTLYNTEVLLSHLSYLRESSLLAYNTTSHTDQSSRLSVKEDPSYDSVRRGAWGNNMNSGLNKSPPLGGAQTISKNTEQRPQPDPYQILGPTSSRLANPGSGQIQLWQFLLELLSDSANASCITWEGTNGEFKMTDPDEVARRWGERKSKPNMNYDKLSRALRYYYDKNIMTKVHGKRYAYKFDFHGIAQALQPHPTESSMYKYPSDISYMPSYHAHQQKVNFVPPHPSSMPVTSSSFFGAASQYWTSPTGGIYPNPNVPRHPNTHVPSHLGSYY
Method in brief: (§1)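 The binding signal reported is, for every hexamer, its read frequency for a factor over its read frequency for the tag-only sample. Reads came from pools of yeast-expressed, GST-fused human transcription factors on glutathione beads, barcoded with DNA and mixed with that sample, which were incubated with 200 nmole of a random double-stranded 16-mer DNA library in Tris/NaCl/DTT/glycerol buffer at room temperature for 30 min. After washing, the pools were crosslinked with 0.1% formaldehyde, proximity-ligated with BsaI/T4 ligase for 1 h at 37 °C, PCR-amplified and sequenced on an Illumina NextSeq500.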

ELK1 = biological target: T2, ELK1 (Homo sapiens, UniProt P19419 1-428); conditions: protein: recombinant; tags: N-terminal GST; dsDNA, one strand shown
T2 sequence: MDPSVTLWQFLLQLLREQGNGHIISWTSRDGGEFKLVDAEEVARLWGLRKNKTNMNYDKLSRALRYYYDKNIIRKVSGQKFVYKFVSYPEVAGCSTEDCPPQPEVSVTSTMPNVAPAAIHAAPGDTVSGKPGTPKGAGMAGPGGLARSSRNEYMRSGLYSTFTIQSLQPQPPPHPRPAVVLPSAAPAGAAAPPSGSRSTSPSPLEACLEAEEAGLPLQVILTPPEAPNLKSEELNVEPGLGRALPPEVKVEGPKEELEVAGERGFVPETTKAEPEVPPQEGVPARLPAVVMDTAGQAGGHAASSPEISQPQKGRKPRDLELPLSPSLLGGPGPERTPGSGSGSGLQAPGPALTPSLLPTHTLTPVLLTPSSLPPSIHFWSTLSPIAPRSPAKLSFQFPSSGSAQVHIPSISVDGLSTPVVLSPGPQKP
Method in brief: as §1

GABPA = biological target: T3, GABPA (Homo sapiens, UniProt Q06546 1-454); conditions: protein: recombinant; tags: N-terminal GST; dsDNA, one strand shown
T3 sequence: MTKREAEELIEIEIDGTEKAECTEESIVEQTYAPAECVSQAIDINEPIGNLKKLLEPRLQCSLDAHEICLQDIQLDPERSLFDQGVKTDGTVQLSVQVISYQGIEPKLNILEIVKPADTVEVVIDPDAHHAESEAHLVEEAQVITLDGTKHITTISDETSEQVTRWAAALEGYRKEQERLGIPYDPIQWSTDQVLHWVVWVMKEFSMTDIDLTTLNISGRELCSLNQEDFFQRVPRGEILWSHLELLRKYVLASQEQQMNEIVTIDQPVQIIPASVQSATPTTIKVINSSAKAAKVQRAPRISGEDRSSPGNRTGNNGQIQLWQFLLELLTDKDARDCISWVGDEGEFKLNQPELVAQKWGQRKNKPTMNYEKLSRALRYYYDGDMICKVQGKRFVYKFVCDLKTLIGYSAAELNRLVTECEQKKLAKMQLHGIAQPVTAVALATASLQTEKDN
Method in brief: as §1

ERG = biological target: T4, ERG (Homo sapiens, UniProt P11308 1-479); conditions: protein: recombinant; tags: N-terminal GST; dsDNA, one strand shown
T4 sequence: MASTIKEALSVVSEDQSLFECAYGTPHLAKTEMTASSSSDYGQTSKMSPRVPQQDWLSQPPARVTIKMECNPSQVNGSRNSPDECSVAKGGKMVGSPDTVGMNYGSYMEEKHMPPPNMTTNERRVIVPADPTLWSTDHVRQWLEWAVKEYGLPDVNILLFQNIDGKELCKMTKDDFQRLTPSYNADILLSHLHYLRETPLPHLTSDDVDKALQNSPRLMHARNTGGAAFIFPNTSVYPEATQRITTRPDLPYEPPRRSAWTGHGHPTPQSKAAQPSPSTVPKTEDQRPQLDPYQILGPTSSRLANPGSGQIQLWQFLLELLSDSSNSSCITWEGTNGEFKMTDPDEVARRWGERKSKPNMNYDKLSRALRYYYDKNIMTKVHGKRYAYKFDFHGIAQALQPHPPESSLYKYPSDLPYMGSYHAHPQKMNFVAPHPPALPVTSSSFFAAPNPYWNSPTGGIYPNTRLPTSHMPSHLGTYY
Method in brief: as §1

ELF1 = ELF1 (Homo sapiens, UniProt P32519 1-619); conditions: protein: recombinant; tags: N-terminal GST; dsDNA, one strand shown
Method in brief: as §1

EHF = biological target: T5, EHF (Homo sapiens, UniProt Q9NZC4 1-300); conditions: protein: recombinant; tags: N-terminal GST; dsDNA, one strand shown
T5 sequence: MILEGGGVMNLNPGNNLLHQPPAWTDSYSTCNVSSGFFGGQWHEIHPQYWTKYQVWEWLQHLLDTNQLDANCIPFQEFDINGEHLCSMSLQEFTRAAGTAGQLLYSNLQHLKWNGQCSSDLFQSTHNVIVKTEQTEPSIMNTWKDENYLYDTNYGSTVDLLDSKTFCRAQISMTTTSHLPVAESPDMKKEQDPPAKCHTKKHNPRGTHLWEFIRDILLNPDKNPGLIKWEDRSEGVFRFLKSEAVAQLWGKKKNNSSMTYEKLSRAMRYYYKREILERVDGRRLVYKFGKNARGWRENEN
Method in brief: as §1

SPI1 = SPI1 (Homo sapiens, UniProt P17947 1-270); conditions: protein: recombinant; tags: N-terminal GST; dsDNA, one strand shown
Method in brief: as §1

SPIB = SPIB (Homo sapiens, UniProt Q01892 1-262); conditions: protein: recombinant; tags: N-terminal GST; dsDNA, one strand shown
Method in brief: as §1

ELK3 = biological target: T6, ELK3 (Homo sapiens, UniProt P41970 1-407); conditions: protein: recombinant; tags: N-terminal GST; dsDNA, one strand shown
T6 sequence: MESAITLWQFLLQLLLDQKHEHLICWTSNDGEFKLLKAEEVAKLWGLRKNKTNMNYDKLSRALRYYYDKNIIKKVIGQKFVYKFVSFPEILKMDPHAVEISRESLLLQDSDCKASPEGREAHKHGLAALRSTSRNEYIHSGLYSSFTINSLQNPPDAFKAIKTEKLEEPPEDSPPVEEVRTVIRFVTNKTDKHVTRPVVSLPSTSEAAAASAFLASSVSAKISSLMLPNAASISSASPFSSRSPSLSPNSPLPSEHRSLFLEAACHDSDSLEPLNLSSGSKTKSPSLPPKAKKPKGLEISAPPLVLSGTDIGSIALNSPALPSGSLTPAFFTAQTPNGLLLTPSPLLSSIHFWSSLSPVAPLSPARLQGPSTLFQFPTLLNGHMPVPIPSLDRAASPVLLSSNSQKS
Method in brief: as §1

FEV = biological target: T7, FEV (Homo sapiens, UniProt Q99581 1-238); conditions: protein: recombinant; tags: N-terminal GST; dsDNA, one strand shown
T7 sequence: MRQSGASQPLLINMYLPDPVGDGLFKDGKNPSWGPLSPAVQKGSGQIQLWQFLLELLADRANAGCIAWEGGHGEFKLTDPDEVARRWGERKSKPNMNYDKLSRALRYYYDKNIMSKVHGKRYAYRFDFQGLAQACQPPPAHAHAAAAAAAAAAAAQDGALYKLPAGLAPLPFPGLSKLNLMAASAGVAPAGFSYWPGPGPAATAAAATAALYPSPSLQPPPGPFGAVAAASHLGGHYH
Method in brief: as §1

ETV5 = ETV5 (Homo sapiens, UniProt P41161 1-510); conditions: protein: recombinant; tags: N-terminal GST; dsDNA, one strand shown
Method in brief: as §1

HSF1 = HSF1 (Homo sapiens, UniProt Q00613 1-529); conditions: protein: recombinant; tags: N-terminal GST; chain copies: 3; dsDNA, one strand shown
Method in brief: as §1

ELF4 = ELF4 (Homo sapiens, UniProt Q99607 1-663); conditions: protein: recombinant; tags: N-terminal GST; dsDNA, one strand shown
Method in brief: as §1

ELK4 = biological target: T8, ELK4 (Homo sapiens, UniProt P28324-2 1-405); conditions: protein: recombinant; tags: N-terminal GST; dsDNA, one strand shown
T8 sequence: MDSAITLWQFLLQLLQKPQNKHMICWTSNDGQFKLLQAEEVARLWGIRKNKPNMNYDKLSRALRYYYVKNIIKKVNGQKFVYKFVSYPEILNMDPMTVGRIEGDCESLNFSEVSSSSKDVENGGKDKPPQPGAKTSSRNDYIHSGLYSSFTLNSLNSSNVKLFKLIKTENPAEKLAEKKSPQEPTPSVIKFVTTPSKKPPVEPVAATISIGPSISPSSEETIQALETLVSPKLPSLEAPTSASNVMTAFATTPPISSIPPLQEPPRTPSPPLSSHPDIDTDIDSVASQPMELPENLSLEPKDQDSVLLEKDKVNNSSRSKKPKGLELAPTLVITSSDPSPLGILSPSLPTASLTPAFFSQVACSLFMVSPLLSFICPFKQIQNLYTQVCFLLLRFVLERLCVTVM
Method in brief: as §1

ETV2 = biological target: T9, ETV2 (Homo sapiens, UniProt O00321 1-342); conditions: protein: recombinant; tags: N-terminal GST; dsDNA, one strand shown
T9 sequence: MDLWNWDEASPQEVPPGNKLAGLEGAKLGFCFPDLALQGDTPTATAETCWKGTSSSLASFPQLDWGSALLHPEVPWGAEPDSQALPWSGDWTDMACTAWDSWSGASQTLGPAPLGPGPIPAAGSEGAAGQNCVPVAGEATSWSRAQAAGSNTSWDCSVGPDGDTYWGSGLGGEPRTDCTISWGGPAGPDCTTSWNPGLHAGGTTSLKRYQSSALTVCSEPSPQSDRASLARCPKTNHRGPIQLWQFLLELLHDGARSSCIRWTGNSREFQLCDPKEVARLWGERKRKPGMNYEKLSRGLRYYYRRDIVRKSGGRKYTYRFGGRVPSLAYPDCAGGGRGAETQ
Method in brief: as §1

ELF3 = biological target: T10, ELF3 (Homo sapiens, UniProt P78545 1-371); conditions: protein: recombinant; tags: N-terminal GST; dsDNA, one strand shown
T10 sequence: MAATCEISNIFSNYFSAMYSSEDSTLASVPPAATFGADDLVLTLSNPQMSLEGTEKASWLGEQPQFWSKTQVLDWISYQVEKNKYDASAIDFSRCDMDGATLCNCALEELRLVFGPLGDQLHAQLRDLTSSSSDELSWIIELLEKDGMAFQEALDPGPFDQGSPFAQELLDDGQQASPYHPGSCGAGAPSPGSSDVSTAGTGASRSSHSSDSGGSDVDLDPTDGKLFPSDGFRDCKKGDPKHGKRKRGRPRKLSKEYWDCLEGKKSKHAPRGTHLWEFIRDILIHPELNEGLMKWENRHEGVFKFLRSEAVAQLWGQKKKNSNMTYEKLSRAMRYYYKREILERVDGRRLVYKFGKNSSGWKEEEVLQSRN
Method in brief: as §1

CRX = CRX (Homo sapiens, UniProt O43186 1-299); conditions: protein: recombinant; tags: N-terminal GST; dsDNA, one strand shown
Method in brief: as §1

ETV1 = ETV1 (Homo sapiens, UniProt P50549 1-477); conditions: protein: recombinant; tags: N-terminal GST; dsDNA, one strand shown
Method in brief: as §1

Sequence of ELF4 (Q99607 whole entry): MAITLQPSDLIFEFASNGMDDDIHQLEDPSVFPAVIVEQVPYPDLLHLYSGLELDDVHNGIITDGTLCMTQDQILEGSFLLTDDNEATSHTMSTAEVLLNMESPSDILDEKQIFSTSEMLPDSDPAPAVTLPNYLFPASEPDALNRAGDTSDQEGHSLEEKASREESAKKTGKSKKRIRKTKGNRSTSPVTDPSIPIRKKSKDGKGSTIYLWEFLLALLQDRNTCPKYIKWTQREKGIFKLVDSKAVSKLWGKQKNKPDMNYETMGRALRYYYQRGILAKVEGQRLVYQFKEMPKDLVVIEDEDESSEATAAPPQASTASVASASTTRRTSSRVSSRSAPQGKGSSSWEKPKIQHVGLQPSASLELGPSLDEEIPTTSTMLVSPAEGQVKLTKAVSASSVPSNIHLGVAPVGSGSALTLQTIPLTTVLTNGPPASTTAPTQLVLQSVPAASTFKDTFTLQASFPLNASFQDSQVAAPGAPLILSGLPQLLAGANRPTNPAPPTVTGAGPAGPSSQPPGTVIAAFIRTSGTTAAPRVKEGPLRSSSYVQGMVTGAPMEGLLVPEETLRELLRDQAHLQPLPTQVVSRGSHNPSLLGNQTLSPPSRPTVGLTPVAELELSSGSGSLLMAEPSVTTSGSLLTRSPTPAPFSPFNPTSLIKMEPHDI
Sequence of ETV1 (P50549 whole entry): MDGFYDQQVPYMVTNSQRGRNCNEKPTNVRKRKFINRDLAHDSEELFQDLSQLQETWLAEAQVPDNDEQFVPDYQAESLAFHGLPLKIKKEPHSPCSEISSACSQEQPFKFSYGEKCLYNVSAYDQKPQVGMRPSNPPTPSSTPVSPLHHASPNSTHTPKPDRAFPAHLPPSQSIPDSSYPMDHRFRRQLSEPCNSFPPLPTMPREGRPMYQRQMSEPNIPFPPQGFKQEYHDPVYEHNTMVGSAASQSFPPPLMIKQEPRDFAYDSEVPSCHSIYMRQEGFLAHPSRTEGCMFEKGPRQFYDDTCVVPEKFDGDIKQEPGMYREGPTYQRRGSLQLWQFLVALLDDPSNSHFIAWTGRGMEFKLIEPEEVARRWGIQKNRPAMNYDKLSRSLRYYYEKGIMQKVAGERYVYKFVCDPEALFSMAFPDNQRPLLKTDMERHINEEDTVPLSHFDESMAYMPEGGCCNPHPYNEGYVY
Sequence of CRX (O43186 whole entry): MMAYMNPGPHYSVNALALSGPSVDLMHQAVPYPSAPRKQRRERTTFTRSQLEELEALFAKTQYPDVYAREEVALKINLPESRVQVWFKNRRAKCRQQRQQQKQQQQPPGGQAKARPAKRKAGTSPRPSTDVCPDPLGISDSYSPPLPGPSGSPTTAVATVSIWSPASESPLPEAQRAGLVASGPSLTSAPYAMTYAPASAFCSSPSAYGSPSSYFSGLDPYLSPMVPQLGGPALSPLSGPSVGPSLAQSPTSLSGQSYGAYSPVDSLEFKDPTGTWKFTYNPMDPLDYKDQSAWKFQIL
Sequence of ELF1 (P32519 whole entry): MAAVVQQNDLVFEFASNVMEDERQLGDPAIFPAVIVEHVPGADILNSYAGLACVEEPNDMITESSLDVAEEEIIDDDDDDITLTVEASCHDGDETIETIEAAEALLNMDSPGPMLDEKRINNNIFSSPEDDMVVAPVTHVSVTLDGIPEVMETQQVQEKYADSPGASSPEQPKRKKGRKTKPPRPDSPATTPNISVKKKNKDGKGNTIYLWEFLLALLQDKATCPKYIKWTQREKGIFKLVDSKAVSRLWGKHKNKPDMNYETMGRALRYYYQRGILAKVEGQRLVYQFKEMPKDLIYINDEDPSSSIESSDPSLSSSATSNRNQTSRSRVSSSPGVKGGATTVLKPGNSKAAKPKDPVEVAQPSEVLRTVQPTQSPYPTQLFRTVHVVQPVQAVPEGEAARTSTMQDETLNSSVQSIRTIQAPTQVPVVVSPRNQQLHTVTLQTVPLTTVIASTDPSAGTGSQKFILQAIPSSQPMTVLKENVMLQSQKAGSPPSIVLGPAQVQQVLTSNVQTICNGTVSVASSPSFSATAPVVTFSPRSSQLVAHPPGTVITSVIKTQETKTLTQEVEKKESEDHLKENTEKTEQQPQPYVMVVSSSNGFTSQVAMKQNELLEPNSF
Sequence of HSF1 (Q00613 whole entry): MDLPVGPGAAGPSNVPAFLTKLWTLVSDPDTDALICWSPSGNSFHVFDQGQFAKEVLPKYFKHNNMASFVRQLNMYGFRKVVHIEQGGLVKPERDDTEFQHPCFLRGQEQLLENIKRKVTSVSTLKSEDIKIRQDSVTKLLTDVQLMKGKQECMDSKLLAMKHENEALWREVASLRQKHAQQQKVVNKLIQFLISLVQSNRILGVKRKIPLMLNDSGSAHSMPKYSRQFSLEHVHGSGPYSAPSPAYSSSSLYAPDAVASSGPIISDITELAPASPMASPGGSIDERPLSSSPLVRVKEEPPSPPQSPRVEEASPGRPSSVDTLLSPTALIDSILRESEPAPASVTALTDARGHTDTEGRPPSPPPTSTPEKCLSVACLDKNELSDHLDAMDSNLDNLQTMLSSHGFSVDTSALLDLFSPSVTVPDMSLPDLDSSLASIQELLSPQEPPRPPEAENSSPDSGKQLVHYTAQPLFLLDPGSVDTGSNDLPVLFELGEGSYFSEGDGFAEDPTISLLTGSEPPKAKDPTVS
Sequence of ETV5 (P41161 whole entry): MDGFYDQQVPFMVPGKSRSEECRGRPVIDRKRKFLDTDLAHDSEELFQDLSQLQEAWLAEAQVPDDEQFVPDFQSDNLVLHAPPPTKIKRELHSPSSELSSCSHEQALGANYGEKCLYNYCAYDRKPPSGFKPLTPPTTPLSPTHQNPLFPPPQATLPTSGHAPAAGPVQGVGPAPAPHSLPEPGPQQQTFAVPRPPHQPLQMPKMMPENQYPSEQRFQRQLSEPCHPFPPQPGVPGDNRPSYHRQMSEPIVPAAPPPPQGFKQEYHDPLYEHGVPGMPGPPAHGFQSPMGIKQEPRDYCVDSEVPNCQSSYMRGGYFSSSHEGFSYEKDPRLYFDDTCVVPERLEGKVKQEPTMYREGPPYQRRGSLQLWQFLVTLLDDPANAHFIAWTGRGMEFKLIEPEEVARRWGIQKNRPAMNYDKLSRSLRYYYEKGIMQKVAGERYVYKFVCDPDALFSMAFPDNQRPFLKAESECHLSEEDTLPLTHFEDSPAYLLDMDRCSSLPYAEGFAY
Sequence of SPIB (Q01892 whole entry): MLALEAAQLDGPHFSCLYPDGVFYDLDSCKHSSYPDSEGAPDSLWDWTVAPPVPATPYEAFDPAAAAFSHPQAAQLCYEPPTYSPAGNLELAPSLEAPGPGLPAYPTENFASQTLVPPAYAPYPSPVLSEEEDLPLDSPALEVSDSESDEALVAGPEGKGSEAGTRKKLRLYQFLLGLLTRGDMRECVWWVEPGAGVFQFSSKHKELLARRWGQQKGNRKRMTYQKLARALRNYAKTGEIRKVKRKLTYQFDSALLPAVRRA

Sequence	binding signal (FLI1)	binding signal (ELK1)	binding signal (GABPA)	binding signal (ERG)	binding signal (ELF1)	binding signal (EHF)	binding signal (SPI1)	binding signal (SPIB)	binding signal (ELK3)	binding signal (FEV)	binding signal (ETV5)	binding signal (HSF1)	binding signal (ELF4)	binding signal (ELK4)	binding signal (ETV2)	binding signal (ELF3)	binding signal (CRX)	binding signal (ETV1)
GTTTAC	1.21 fold enrichment (6-mer frequency, TF over GST control)	1.13 fold enrichment (6-mer frequency, TF over GST control)	1.19 fold enrichment (6-mer frequency, TF over GST control)	1.12 fold enrichment (6-mer frequency, TF over GST control)	1.08 fold enrichment (6-mer frequency, TF over GST control)	1.14 fold enrichment (6-mer frequency, TF over GST control)	1.13 fold enrichment (6-mer frequency, TF over GST control)	1.09 fold enrichment (6-mer frequency, TF over GST control)	1.03 fold enrichment (6-mer frequency, TF over GST control)	1.11 fold enrichment (6-mer frequency, TF over GST control)	1.1 fold enrichment (6-mer frequency, TF over GST control)	1 fold enrichment (6-mer frequency, TF over GST control)	1.12 fold enrichment (6-mer frequency, TF over GST control)	1.32 fold enrichment (6-mer frequency, TF over GST control)	1.11 fold enrichment (6-mer frequency, TF over GST control)	1.28 fold enrichment (6-mer frequency, TF over GST control)	1.01 fold enrichment (6-mer frequency, TF over GST control)	1.17 fold enrichment (6-mer frequency, TF over GST control)
CTTTAG	1.27 fold enrichment (6-mer frequency, TF over GST control)	1.31 fold enrichment (6-mer frequency, TF over GST control)	1.21 fold enrichment (6-mer frequency, TF over GST control)	1.12 fold enrichment (6-mer frequency, TF over GST control)	1.19 fold enrichment (6-mer frequency, TF over GST control)	1.08 fold enrichment (6-mer frequency, TF over GST control)	1.28 fold enrichment (6-mer frequency, TF over GST control)	1.11 fold enrichment (6-mer frequency, TF over GST control)	1.11 fold enrichment (6-mer frequency, TF over GST control)	1.18 fold enrichment (6-mer frequency, TF over GST control)	1.1 fold enrichment (6-mer frequency, TF over GST control)	1.37 fold enrichment (6-mer frequency, TF over GST control)	1.26 fold enrichment (6-mer frequency, TF over GST control)	1.15 fold enrichment (6-mer frequency, TF over GST control)	1.23 fold enrichment (6-mer frequency, TF over GST control)	1.34 fold enrichment (6-mer frequency, TF over GST control)	1.51 fold enrichment (6-mer frequency, TF over GST control)	1.24 fold enrichment (6-mer frequency, TF over GST control)
